# Data taken from PubChem BioAssay (Tox21).
# Records with an inconclusive call do not appear. Where a call stands in place of a potency, no number is given. A number with no mark means an inactive call. The source made the active and inactive calls. Calls come from the whole dose curve; as a rule, active = well fitted cell-killing curve with a large enough effect in the repeat runs; inconclusive = weak or mixed curves, or effect the other way; inactive = flat fitted curve, though single readings scatter.
# Legend:
# [1] = cAMP Responsive Elements (CRE) small molecule antagonists, cell-based qHTS assay: qHTS cell viability counter screen (AID 2060913); note: nearly all actives have a fitted effect of over 40% in size; note: potency is the fitted concentration of half-maximal effect
# Outline: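 Viability of NKH477-stimulated (0.25 uM final) CRE-bla HEK293T cells is measured by CellTiter-Glo luminescence following 3 hrs compound exposure at 37 C.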
# [2] = cAMP Responsive Elements (CRE) small molecule agonists, cell-based qHTS assay: qHTS cell viability counter screen (AID 2060914); note: nearly all actives have a fitted effect of over 50% in size
# Outline: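 In the same wells as the reporter read, viability of CRE-bla HEK 293T cells was quantified by CellTiter-Glo luminescence after a 3 h compound exposure.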
smiles,measurement,setting,value
CCC(C(=O)OCCN(CC)CC)c1ccccc1 (centres undefined),Potency,[1],inactive
CC(C)(C)c1ccc(C(=O)CCCCl)cc1,Potency,[1],inactive
C/C=C/C(=O)CC,"viability change, negative = cytotoxic",[1],6.92% [at 18.9 µM]
C=CCc1ccc(OC)c(OC)c1,Potency,[1],inactive
CCCCCCCC/C=C\CCCCCCCC(N)=O,Potency,[1],inactive
CC(C)c1c(C(=O)Nc2ccccc2)c(-c2ccccc2)c(-c2ccc(F)cc2)n1CC[C@@H](O)C[C@@H](O)CC(=O)O,Potency,[1],inactive
C=CCOCC(O)CCl (centres undefined),Potency,[1],inactive
C/C=C\C/C=C/CCCCCCCCOC(C)=O,Potency,[1],inactive
CCCCCCOC(=O)CC,Potency,[1],inactive
Cc1nc2ccc(Cl)cc2[nH]1,Potency,[1],inactive
CCCCCCCCCCCCN1CCCC1=O,Potency,[1],inactive
c1cnc2cc3c(cc2n1)C1CNCC3C1,Potency,[1],inactive
C[C@@H]1CC[C@H]2C(C)(C)[C@H]3C[C@@]12CC[C@@]3(C)O,Potency,[1],inactive
OCC(CO)(CO)COCC(CO)(CO)CO,Potency,[1],inactive
CCOc1cccc(N)c1,Potency,[1],inactive
O=S(=O)(O)c1cccc2c(S(=O)(=O)O)cccc12,Potency,[1],inactive
CCC(CC)CO,Potency,[1],inactive
CCCCCN=C(N)N/N=C/c1c[nH]c2ccc(OC)cc12,Potency,[1],29.8 µM (active)
CN(C)CCN1C(=O)c2ccccc2N(C)c2ccccc21,Potency,[1],inactive
Cc1ccc([N+](=O)[O-])cc1N,Potency,[1],inactive
c1ccc2sc(SN(C3CCCCC3)C3CCCCC3)nc2c1,Potency,[1],inactive
Clc1nc2ccccc2s1,Potency,[1],inactive
c1ccc2scnc2c1,Potency,[1],inactive
CC(C)(C)c1n[nH]c(=S)n(N)c1=O,Potency,[1],inactive
COc1cccc2c1C(=O)c1c(O)c3c(c(O)c1C2=O)C[C@@](O)(C(C)=O)C[C@@H]3O[C@H]1C[C@H](N)[C@H](O)[C@H](C)O1,Potency,[1],inactive
COc1ccc(/C(C)=C/C(=O)O)c(OC)c1,Potency,[1],inactive
O=S(=O)(c1cccc2cnccc12)N1CCCNCC1,Potency,[1],inactive
CC(C)CC(C)(N)C#N (centres undefined),Potency,[1],inactive
Cc1cc(=O)c2c(O)c3c(O)cc(=O)c4c3c3c(cc(O)c1c23)C(C)(C)C=4O,"viability change, negative = cytotoxic",[1],-18.2% [at 18.9 µM]
CC(CO)CO,Potency,[1],inactive
O=C(O)COCCN1CCN(C(c2ccccc2)c2ccc(Cl)cc2)CC1 (centres undefined),Potency,[1],inactive
CC(C)OC(=O)OCOP(=O)(CO[C@H](C)Cn1cnc2c(N)ncnc21)OCOC(=O)OC(C)C,Potency,[1],inactive
CCCCC1CCC(O)CC1 (centres undefined),Potency,[1],inactive
CC(C)COC(=O)c1ccc(N)cc1,Potency,[1],inactive
CC1=CC[C@H]2C[C@@H]1C2(C)C,Potency,[1],inactive
COc1cccc2c1C(=O)c1c(O)c3c(c(O)c1C2=O)C[C@@](O)(C(=O)CO)C[C@@H]3O[C@H]1C[C@H](N)[C@H](O[C@@H]2CCCCO2)[C@H](C)O1,Potency,[1],inactive
CN(C)Cc1ccccc1O,Potency,[1],inactive
COc1cc(Cl)ccc1Oc1ccc(Cl)cc1Cl,Potency,[1],inactive
CCCCCCCCCCC1CO1 (centres undefined),Potency,[1],inactive
Cc1ccc(C(=O)c2ccc(CC(=O)O)n2C)cc1,Potency,[1],inactive
Cc1c(N)cccc1N,Potency,[1],inactive
CN(C)CCN(C)CCN(C)C,Potency,[1],inactive
NC(=O)CC[C@@H](N)C(=O)O,Potency,[1],inactive
O=C(O)c1ccccc1[N+](=O)[O-],Potency,[1],inactive
CCC(=O)OC(C)c1ccccc1 (centres undefined),Potency,[1],inactive
NC(N)=Nc1nc(CSCC/C(N)=N/S(N)(=O)=O)cs1,Potency,[1],inactive
CCc1ccc2c(c1)C(=O)c1ccccc1C2=O,Potency,[1],inactive
Cc1ccc(C(=O)C(C)CN2CCCCC2)cc1 (centres undefined),Potency,[1],inactive
CCCCCCCC1CCCC1=O (centres undefined),Potency,[1],inactive
c1ccc(B(c2ccccc2)c2ccccc2)cc1,Potency,[1],inactive
CCc1cccc2c(CCO)c[nH]c12,Potency,[1],inactive
C1=CCC(c2ccccc2)CC1 (centres undefined),Potency,[1],inactive
COC(=O)C1=C(C)NC(C)=C(C(=O)OCCN(C)Cc2ccccc2)C1c1cccc([N+](=O)[O-])c1 (centres undefined),Potency,[1],inactive
CCOC(=O)CC(=O)c1cc(F)c(Cl)nc1Cl,Potency,[1],inactive
CCNC(=O)NCCCOc1cccc(CN2CCCCC2)c1,Potency,[1],inactive
CCCNC(=O)NS(=O)(=O)c1ccc(Cl)cc1,Potency,[1],inactive
Cn1cc(S(C)=O)c(=O)c2ccc(F)cc21 (centres undefined),Potency,[1],inactive
CCCCCCCCC(C)=O,Potency,[1],inactive
CC1(C)[C@@H](O[C@H]2O[C@H](C(=O)O)[C@@H](O)[C@H](O)[C@H]2O[C@@H]2O[C@H](C(=O)O)[C@@H](O)[C@H](O)[C@H]2O)CC[C@]2(C)[C@H]3C(=O)C=C4[C@@H]5C[C@@](C)(C(=O)O)CC[C@]5(C)CC[C@@]4(C)[C@]3(C)CC[C@@H]12,Potency,[1],inactive
NC(N)=O,Potency,[1],inactive
COC(=O)CC#N,Potency,[1],inactive
Oc1ccc(C2(c3ccc(O)c(C4CCCCC4)c3)CCCCC2)cc1C1CCCCC1,Potency,[1],43.3 µM (active)
CCN(CC)C(=O)c1cccc(C)c1,Potency,[1],inactive
CCN(CC)CCNC(=O)c1cc(S(C)(=O)=O)ccc1OC,Potency,[1],inactive
CC(C)CCCCCCCOC(=O)c1ccc(C(=O)OCCCCCCCC(C)C)c(C(=O)OCCCCCCCC(C)C)c1,Potency,[1],inactive
O=[N+]([O-])c1cc(C(F)(F)F)ccc1Cl,Potency,[1],inactive
CCC(C)C(=O)OC (centres undefined),Potency,[1],inactive
CCC(C)OC(=O)c1ccc(O)cc1 (centres undefined),Potency,[1],inactive
CC1=C(C(=O)OC(C)C)C(c2cccc([N+](=O)[O-])c2)C(C(=O)OC2CN(C(c3ccccc3)c3ccccc3)C2)=C(N)N1 (centres undefined),Potency,[1],inactive
CC(=O)OCC1=C(C(=O)O)N2C(=O)[C@@H](NC(=O)Cc3cccs3)[C@H]2SC1,Potency,[1],inactive
O=C(N[C@H](CO)[C@H](O)c1ccc([N+](=O)[O-])cc1)C(Cl)Cl,Potency,[1],inactive
O=c1[nH]cc(F)c(=O)[nH]1,Potency,[1],inactive
N#Cc1ccc(C/C(=N/NC(=O)Nc2ccc(OC(F)(F)F)cc2)c2cccc(C(F)(F)F)c2)cc1,Potency,[1],inactive
Cc1ccc(S(=O)(=O)C(I)I)cc1,Potency,[1],61.1 µM (active)
CCc1cc(S(=O)(=O)O)c2cc(C(C)C)cccc1-2,Potency,[1],inactive
CC1=CC(C)C(C=O)CC1 (centres undefined),Potency,[1],inactive
OCC(O)c1ccccc1 (centres undefined),Potency,[1],inactive
Cc1cccc(Cl)c1,Potency,[1],inactive
CCN(CC)CCOC(=O)C(c1ccccc1)c1ccccc1,Potency,[1],inactive
Oc1ccc(Cl)cc1Cc1cc(Cl)ccc1O,Potency,[1],50.8 µM (active)
C=C(C)C(N)=O,Potency,[1],inactive
same,Potency,[2],inactive
Nc1ccc(NC(=O)c2ccc(N)cc2)cc1,Potency,[1],inactive
same,Potency,[2],inactive
CCCC(CCC)(C(=O)OCC)C(=O)OCC,Potency,[1],inactive
same,Potency,[2],inactive
CCCCCCCCC(CO)CCCCCC (centres undefined),Potency,[1],inactive
same,Potency,[2],inactive
O=C1c2ccccc2C(=O)N1SC1CCCCC1,Potency,[1],inactive
same,Potency,[2],inactive
Cc1oc(=O)oc1CN1CCN(c2cc3c(cc2F)c(=O)c(C(=O)O)c2n3C(C)S2)CC1 (centres undefined),Potency,[1],inactive
CCn1cc(C(=O)O)c(=O)c2cc(F)c(N3CCNC(C)C3)c(F)c21 (centres undefined),Potency,[1],inactive
same,Potency,[2],inactive
Cc1c(C)n(Cc2ccccc2)c2ccc(C(=O)OCCN(C)C)cc12,Potency,[1],inactive
same,Potency,[2],inactive
CN(C)C(=O)Oc1ccc[n+](C)c1,Potency,[1],inactive
same,Potency,[2],inactive
CCCCC(CC)CN1C(=O)C2C3C=CC(C3)C2C1=O (centres undefined),Potency,[1],inactive
same,Potency,[2],inactive
O=C1c2ccccc2C(=O)c2cc(S(=O)(=O)O)ccc21,Potency,[1],inactive
same,Potency,[2],inactive
CCCCCCCC/C=C\CCCCCCCC(=O)OCC,Potency,[1],inactive
same,Potency,[2],inactive
C[C@H](CN1CCCC1)C(=O)c1ccc(C(F)(F)F)cc1,Potency,[1],inactive
same,Potency,[2],inactive
OC[C@H]1O[C@@H](O[C@@H]2[C@@H](CO)O[C@](O)(CO)[C@H]2O)[C@H](O)[C@@H](O)[C@H]1O,Potency,[1],inactive
same,Potency,[2],inactive
O=C(Cn1ccnc1[N+](=O)[O-])NCc1ccccc1,Potency,[1],inactive
same,Potency,[2],inactive
CC(C)CCOCc1ccccc1,Potency,[1],inactive
O=C(Nc1cccc2c(=O)cc(-c3nn[nH]n3)oc12)c1ccc(OCCCCc2ccccc2)cc1,Potency,[1],inactive
same,Potency,[2],inactive
CCN(CC)CC1CCCCN1CC(=O)N1c2ccccc2C(=O)Nc2cccnc21 (centres undefined),Potency,[1],inactive
same,Potency,[2],inactive
CCC1(C)CC(=O)NC1=O (centres undefined),Potency,[1],inactive
same,Potency,[2],inactive
CNS(=O)(=O)CCc1ccc2[nH]cc(C3CCN(C)CC3)c2c1,Potency,[1],inactive
same,Potency,[2],inactive
Cc1cc(Cc2ccc(N)c(C)c2)ccc1N,Potency,[1],inactive
same,Potency,[2],inactive
CCOC(=O)C(=O)CCc1ccccc1,Potency,[1],inactive
same,Potency,[2],inactive
CC1=C(CC(=O)O)c2cc(F)ccc2/C1=C\c1ccc(S(C)(=O)=O)cc1,Potency,[1],inactive
same,Potency,[2],inactive
c1ccc(OCCOc2ccccc2)cc1,Potency,[1],inactive
same,Potency,[2],inactive
O=C(O)c1ccc2c(c1)nc(C(=O)NC1CCN(C3CC3)CC1)n2Cc1cc(-c2ccc(Cl)s2)on1,"viability change, negative = cytotoxic",[1],-0.942% [at 18.9 µM]
same,"activity change, negative = cytotoxicity",[2],-9.02% [at 18.9 µM]
Cc1ncc(CO)c(CN)c1O,Potency,[1],inactive
same,Potency,[2],inactive
CCN(CC)CC(=O)Oc1ccc(NC(C)=O)cc1,Potency,[1],inactive
same,Potency,[2],inactive
O=[N+]([O-])c1cccc(I)c1,Potency,[1],inactive
same,Potency,[2],inactive
Clc1cccc(-c2cc(Cl)cc(Cl)c2)c1,Potency,[1],inactive
same,Potency,[2],inactive
c1ccc(OCc2ccc(CCCN3CCOCC3)cc2)cc1,Potency,[1],inactive
same,Potency,[2],inactive
NC(=O)c1ccccc1C(N)=O,Potency,[1],inactive
same,Potency,[2],inactive
O=c1[nH]c2ccccc2n1CCCN1CCN(C(c2ccccc2)c2ccccc2)CC1,Potency,[1],inactive
Cc1ccc(N)c([N+](=O)[O-])c1,Potency,[1],inactive
same,Potency,[2],inactive
O=C(O)CCn1c2c(c3ccccc31)C[C@H](NS(=O)(=O)c1ccc(F)cc1)CC2,Potency,[1],inactive
CCCCCCCCCCC=O,Potency,[1],inactive
O=C=Nc1ccc(Cc2ccc(N=C=O)cc2)cc1,Potency,[1],inactive
same,Potency,[2],inactive
Cc1cnc(NS(=O)(=O)c2ccc(N)cc2)nc1,Potency,[1],inactive
same,Potency,[2],inactive
COc1ccc(COC(C)=O)cc1,Potency,[1],inactive
CC(C)(C)c1n[nH]c(=O)n(N)c1=O,Potency,[1],inactive
same,Potency,[2],inactive
N#Cc1ccccc1O,Potency,[1],inactive
same,Potency,[2],inactive
